# Screens as filed in PubChem.
# An excerpt weighted towards active compounds, which were near 2.4% of everything screened.
# Pol iota inh – DNA polymerase iota (human) inhibition. Q9UNA4. Pol iota fluorescent replication assay, 10 min. Potency, µM (doses to about 115 µM), inactives show top-dose activity, negative = inhibition, hits mostly inhibitors. actives 1% (n = 390,000); further: potency means the concentration at half of the fitted maximal effect
#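 Fluorescent replication assay read twice, at 0 min and 10 min after adding 50 nM (final) substrate. Enzyme (10 nM) and compounds were first incubated 15 min at room temperature; enzyme-free buffer wells were negative controls.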
# Pol eta inh-1 – blocks human DNA polymerase eta activity; actives 1.2% (n = 390,000); Potency, µM (doses to about 114 µM), without a hit: at the highest dose activity change, negative = inhibition, most hits filed as inhibitors; recombinant Pol eta, fluorescent DNA replication assay; Q9Y253; further: potency means the concentration at half of the fitted maximal effect; on the % scale 0 is the no-effect control and ±100 the full control effect
#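 Pol eta at 10 nM preincubated with compounds 15 min at room temperature; reaction started with fluorescent substrate (50 nM final) and read kinetically at 0 and 10 min.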
# Pol beta inh – inhibitors of human DNA polymerase beta; P06746; Pol beta primer extension/strand displacement, fluorescence kinetic; Potency, µM (top dose mostly 114 µM), inactives show top-dose activity change, negative = inhibition, actives largely listed as inhibitors; actives 1.3% (n = 340,000); further: potency means the concentration at half of the fitted maximal effect; on the % scale 0 is the no-effect control and ±100 the full control effect
#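 Reaction started by 50 nM substrate onto compound-treated Pol beta (10 nM, 15 min preincubation, room temperature); plates read at 0 min and 10 min. Normalized concentration-effect data fitted by four-parameter Hill equation.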
# GLS inhibitor – glutaminase GLS (human) inhibition; GLS enzymatic activity, qHTS titration; Potency, µM (series often up to 45.5 µM), without a hit: top-dose activity change, negative = inhibition, most hits filed as inhibitors; actives 0.21% (n = 410,000); AID 624170; further: potency means the concentration at half of the fitted maximal effect; on the % scale 0 is the no-effect control and ±100 the full control effect
#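 Two-point fluorescence kinetic (t0, 30 min RT) for hKGA; glutamate detected via glutamate oxidase–HRP–Amplex Red. Substrate: 1 mM L-glutamine solution; buffer 45 mM KH2PO4, pH 8.2.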
# APE1 inh – inhibitors of human APE1 endonuclease; Potency, µM (doses to about 65.8 µM), for the others: top-dose activity change, negative = inhibition, usual class: inhibitors; actives 0.35% (n = 350,000); recombinant APE1, TAMRA/BHQ-2 abasic DNA cleavage fluorescence; P27695;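 further: potency means the concentration at half of the fitted maximal effect; plate controls were vehicle for no effect and reference inhibitor for full effect; nearly all actives have a fitted effect of over 55% in size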
#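 Quantitative HTS: incision of a TAMRA/BHQ-2 double-stranded substrate bearing a tetrahydrofuran abasic site by 0.75 nM APE1 raises fluorescence. Substrate 50 nM final, added after 15 min compound preincubation at room temperature; progress as third-minus-first kinetic read difference.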
# Pol kappa inh-1 – inhibitors of human DNA polymerase kappa; actives 0.53% (n = 400,000); Q9UBT6; Potency, µM (highest dose often 107 µM), for inactives: top-dose activity, negative = inhibition, usual class: inhibitors; purified Pol kappa, fluorescent DNA synthesis assay, 10 min; further: potency means the concentration at half of the fitted maximal effect; on the % scale 0 is the no-effect control and ±100 the full control effect
# Target sequence (Q9UBT6 whole entry, looked up): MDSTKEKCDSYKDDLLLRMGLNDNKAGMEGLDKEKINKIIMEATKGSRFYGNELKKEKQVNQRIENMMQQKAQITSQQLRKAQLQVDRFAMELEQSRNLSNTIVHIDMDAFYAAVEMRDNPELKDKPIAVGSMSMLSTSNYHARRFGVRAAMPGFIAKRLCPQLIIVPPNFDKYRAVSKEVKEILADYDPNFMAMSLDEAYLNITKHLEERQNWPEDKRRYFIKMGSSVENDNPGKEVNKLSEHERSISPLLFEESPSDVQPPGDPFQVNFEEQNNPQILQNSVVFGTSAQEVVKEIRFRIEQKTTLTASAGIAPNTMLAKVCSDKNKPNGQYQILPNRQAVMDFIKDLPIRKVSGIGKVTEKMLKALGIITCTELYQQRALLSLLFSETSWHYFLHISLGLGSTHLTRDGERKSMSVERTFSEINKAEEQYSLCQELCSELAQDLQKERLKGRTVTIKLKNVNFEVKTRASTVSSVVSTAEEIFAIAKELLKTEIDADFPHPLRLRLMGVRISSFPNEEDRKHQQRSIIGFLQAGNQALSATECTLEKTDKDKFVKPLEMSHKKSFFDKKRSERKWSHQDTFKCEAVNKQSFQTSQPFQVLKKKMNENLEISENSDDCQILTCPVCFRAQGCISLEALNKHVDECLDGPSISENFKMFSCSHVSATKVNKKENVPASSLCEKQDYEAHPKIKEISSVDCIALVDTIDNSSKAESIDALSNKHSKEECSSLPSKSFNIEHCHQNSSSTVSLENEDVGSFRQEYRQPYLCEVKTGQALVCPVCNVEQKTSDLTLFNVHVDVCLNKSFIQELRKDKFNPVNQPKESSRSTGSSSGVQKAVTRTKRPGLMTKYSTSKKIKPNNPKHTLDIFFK
#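 Inhibition of 10 nM Pol kappa is measured by a fluorescent read-out at 0 and 10 min following addition of 50 nM substrate (final), with a 15-min room-temperature compound preincubation.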
# TbPGK inh – validation of Trypanosoma brucei phosphoglycerate kinase inhibitors; Potency, µM (top dose mostly 57.5 µM), without a hit: at the top dose activity change, negative = inhibition, usual class: inhibitors; TbPGK coupled GAPDH assay, Kinase-Glo luminescence; AID 686980; shares compounds with Pol kappa inh-1; actives 79% (n = 500); further: potency means the concentration at half of the fitted maximal effect; on the % scale 0 is the no-effect control and ±100 the full control effect; nearly all actives have a fitted effect of over 65% in size
# Pol iota confirm – Confirm cherry-picked inhibitors of human polymerase iota; shares compounds with Pol kappa inh-1; Pol iota primer extension, TAMRA/BHQ fluorescence; Potency, µM, most hits filed as inhibitors; actives 77% (n = 1,500); AID 720496; further: potency means the concentration at half of the fitted maximal effect
# GALK confirm – confirmation of human galactokinase (GALK) inhibitors. shares compounds with Pol eta inh-1. purified GALK, Kinase-Glo ATP depletion luminescence. Potency, µM (titrated, usually from 115 µM), for the others: top-dose activity, negative = inhibition, hits mostly inhibitors. actives 70% (n = 150). AID 2015
# GALK redox cs – redox cycling activity in phenol red-HRP assay. shares compounds with Pol eta inh-1. Phenol red-HRP H2O2 redox cycling, absorbance 600 nm. Potency, µM (top dose mostly 115 µM), for inactives: top-dose activity change, negative = H2O2 signal, actives largely listed as inhibitors. actives 40% (n = 150). AID 2035
# HEK293 viability – HEK-293 cytotoxicity, GALK inhibitor secondary. HEK-293 viability, ATP luminescence (CellTiter-Glo), 24/48 h. actives 10% (n = 170). shares compounds with Pol eta inh-1. Potency, µM (doses to about 46.1 µM), inactives show top-dose activity change, negative = cytotoxicity, actives largely listed as inhibitors; further: potency means the concentration at half of the fitted maximal effect; on the % scale 0 is the no-effect control and ±100 the full control effect
# Pol kappa inh-2 – confirmation of human DNA polymerase kappa inhibitors; shares compounds with Pol eta inh-1; purified Pol-kappa, fluorescent strand-displacement substrate; Potency, µM, usual class: inhibitors; actives 76% (n = 920); further: potency means the concentration at half of the fitted maximal effect
# Pol eta inh-2 – Pol eta (human) inhibition, cherry-pick confirmation | shares compounds with Pol eta inh-1 | Pol eta primer extension, TAMRA/BHQ fluorescence, 10 min | Potency, µM, usual class: inhibitors | actives 64% (n = 2,600); further: potency means the concentration at half of the fitted maximal effect
# Numbers without * were called inactive; ? = inconclusive; . = not tested or not shown; [ ] = remark or other dose. The call rests on the fitted dose curve; in most records, active means well fitted curve in the direction sought with a large enough effect; inconclusive means small, poorly fitted or top-dose-only effect, or another doubt; inactive means no such curve, though single readings can be large; an effect the other way counts as inactive or inconclusive.
SMILES,Pol iota inh,Pol eta inh-1,Pol beta inh,GLS inhibitor,APE1 inh,Pol kappa inh-1,Pol iota confirm,Pol eta inh-2,others
O=C1OC(c2cccs2)=N/C1=C/c1ccc(-c2cccc(C(=O)O)c2)o1,20µM*,14.1µM*,3.55µM*,6.5%,17.8µM*,44.7µM*,37.7*,26.9*,
COc1cc(C2c3c(oc4ccccc4c3=O)C(=O)N2c2ccc(C)cn2)ccc1O (stereo unspecified),3.7%,-3.5%,1.2%,18.7%,-0.1%,6.2%,.,.,
CCOc1ccc(S(=O)(=O)Nc2cc(SCC(=O)O)c(O)c3ccccc23)cc1,10µM*,44.7µM*,?,-14.5%,8.7%,-31.9%,?,?,
COc1cc(-c2ccc(N3C(c4ccsc4)=Cc4ccccc4C3CC(C)=O)cc2)cc(OC)c1OC (stereo unspecified),.,.,.,22.6%,.,.,.,.,
COc1cccc(N(CC(=O)NC(C)(C)C)C(=O)C2CSC(=O)C2)c1 (stereo unspecified),7.1%,-5.8%,0.9%,-7.7%,-3.4%,6.3%,.,.,
COc1ccc(OCC(O)CNC(=O)/C=C/c2cccc([N+](=O)[O-])c2)cc1 (stereo unspecified),-10.4%,-26.6%,15.8%,-5.0%,-8.9%,1.4%,.,.,
O=C1C=C(Nc2cccc3cccnc23)c2ccccc2C1=O,17.8µM*,50.1µM*,?,-1.3%,1.1%,?,?,?,
COc1cc(/C=C(\CCC(=O)O)c2nc3ccccc3s2)ccc1OCC(=O)Nc1c(Cl)cccc1Cl,15.8%,?,.,10µM*,?,-14.8%,37.7*,75.7*,TbPGK inh=10.3µM*
CN(C)c1ccc(O)c2c1CC1CC3C(N(C)C)C(=O)C(C(N)=O)=C(O)[C@@]3(O)C(=O)C1=C2O (stereo partly specified),?,-2.1%,.,56.2%,.,?,.,.,
O=[N+]([O-])c1ccc(NN=Cc2cccc([N+](=O)[O-])c2)cc1,28.7%,-14.9%,.,-20.2%,.,-3.1%,.,.,
O=C(CSCc1ccc(F)cc1)N1CCc2c([nH]c3ccccc23)C1c1ccc(F)cc1 (stereo unspecified),9.1%,-19.8%,1.4%,-1.2%,.,-13.3%[60.1 µM],.,.,
NC(=S)n1[nH]c(-c2ccc([N+](=O)[O-])cc2)c(N=Nc2cccc([N+](=O)[O-])c2)c1=O,?,28.2µM*,-0.3%,5.0%,?,?,67*,47.8*,TbPGK inh=13µM*
O=C(O)CN1C(=O)/C(=C\c2ccc(OC(=O)c3ccco3)cc2)SC1=S,?,-17.0%,-16.5%,2.1%,5.7%[12.4 µM],-3.7%,.,.,
O=C1c2ccccc2C(=O)C12OC2c1cccc2ccccc12 (stereo unspecified),3.55µM*,20µM*,10.1%,-26.7%,-8.1%,-2.1%,?,37.9*,GALK confirm=16.8µM*;GALK redox cs=13.3µM*;HEK293 viability=-27.0%
N#CNC(=O)c1ccc(-n2cccc2/C=C2\NC(=O)N(CC(=O)Nc3cccc(F)c3)C2=O)cc1,.,.,.,.,.,.,29.9*,42.6*,Pol kappa inh-2=13.4*
CCc1ccc(-c2nc3c(=O)n(C)c(=O)nc-3n(CC)n2)cc1,-98.4%,.,.,.,.,-19.7%,2.12*,1.51*,
Clc1ccc(Cn2ccc3ccccc32)cn1,-6.4%,-2.0%,1.9%,21.8%,-6.7%,-4.0%,.,.,
CC(CNc1ccccc1O)C(=O)O (stereo unspecified),?,25.1µM*,8.91µM*,34.1%,?,?,.,60.1*,TbPGK inh=?
CCOc1ccc2c(ccc(/C=C/c3cc(C)c4cccnc4c3O)[n+]2C)c1,?,20µM*,.,-5.7%,.,?,18.9*,21.3*,Pol kappa inh-2=18.9*
Cn1nc(-c2ccccn2)nc2c(=O)n(C)c(=O)nc1-2,-96.1%,0.708µM*,?,-4.8%,?,5.5%,.,.,TbPGK inh=1.63µM*;GALK confirm=2.66µM*;GALK redox cs=2.66µM*;HEK293 viability=3.97µM*
C=CCc1cc(/C=C/c2nc(O)c([N+](=O)[O-])c(=O)[nH]2)cc(OC)c1O,?,11.2µM*,25.1µM*,?,?,79.4µM*,?,30.1*,
COc1ccc(NC(=O)CN(C)C(=O)c2cccc(-n3cccc3)c2)cc1,12.6µM*,11.2µM*,.,?,2.38µM*,44.7µM*,29.9*,67.5*,
O=C(CCc1nc2ccccc2c(=O)[nH]1)NCCN1C(=O)S/C(=C\c2ccc(Cl)cc2Cl)C1=O,?,?,.,-1.7%,-2.0%,-6.7%,.,.,
CCOc1ccccc1N1CCN(C(=O)CN2C(=O)NC3(CCCC3)C2=O)CC1,-7.5%,-12.8%,.,5.2%,29.2%,-9.0%,.,.,
O=C(O)CSc1cc(NS(=O)(=O)c2cccc([N+](=O)[O-])c2)c2ccccc2c1O,3.16µM*,22.4µM*,79.4µM*,?,-4.8%,?,26.7*,26.9*,GALK confirm=33.5µM*;GALK redox cs=21.1µM*;HEK293 viability=-16.1%
CCn1c(O)c2ccc(C(=O)N=NC(=O)c3ccccc3)cc2c1O,13.0%,-2.9%,57.9%,11.2%,-6.7%,-5.2%,.,.,
